Experimental data from PubChem BioAssay AID1159580 (chemical genetic matrix, 2015).
Out of some 5,500 compounds screened, about 2,000 (36%) were called active. Inconclusive results (about 18%) are left out. Rule as the data show it: active = normalized growth mostly below about 0.91 (no sharp cut-off); inconclusive = no clear call, values can overlap the other calls; inactive = mostly above about 0.92. This is one part of the list.

Experiment: chemical genetic growth profiling, strain panel (AID 1159580);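 also: tested at 20 µM; growth read once vehicle control cultures reached saturation at 30 °C; 1 = growth at the plate median or of vehicle wells; lower values mean less growth of the strain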
Conditions: S. cerevisiae deletion strains, growth OD

Measured: normalized growth

FC(F)(F)c1ccccc1-n1ccnc1
inactive: locus YAL021C, strain ccr4, stronger effect = lower value 0.971 | locus YAL026C, strain drs2, stronger effect = lower value 1.02 | locus YAL030W, strain snc1, stronger effect = lower value 1.01 | locus YAL040C, strain CLN3, stronger effect = lower value 1.01 | locus YBL061C, strain skt5, stronger effect = lower value 1.01 | locus YBR009C, strain hhf1, stronger effect = lower value 1.08 | locus YBR023C, strain chs3, stronger effect = lower value 1 | locus YBR171W, strain sec66, stronger effect = lower value 0.966 | locus YBR231C, strain swc5, stronger effect = lower value 1 | locus YBR279W, strain paf1, stronger effect = lower value 1 | locus YCL011C, strain gbp2, stronger effect = lower value 0.998 | locus YCL016C, strain dcc1, stronger effect = lower value 1.01 | locus YCL061C, strain MRC1 (second series), stronger effect = lower value 1 | locus YCL061C, strain MRC1, stronger effect = lower value 1 | locus YCL069W, strain vba3, stronger effect = lower value 0.999 | locus YCR088W, strain abp1, stronger effect = lower value 0.986 | locus YDL005C, strain med2, stronger effect = lower value 0.992 | locus YDL040C, strain nat1, stronger effect = lower value 1 | locus YDR001C, strain nth1, stronger effect = lower value 0.988 | locus YDR069C, strain doa4, stronger effect = lower value 0.999 | locus YDR137W, strain rgp1, stronger effect = lower value 0.949 | locus YDR159W, strain sac3, stronger effect = lower value 1.04 | locus YDR195W, strain ref2 1.03 | locus YDR297W, strain sur2, stronger effect = lower value 0.995 | locus YDR334W, strain swr1, stronger effect = lower value 0.963 | locus YDR335W, strain msn5, stronger effect = lower value 0.988 | locus YDR363W, strain ESC2, stronger effect = lower value 1.02 | locus YDR392W, strain spt3, stronger effect = lower value 0.993 | locus YEL003W, strain gim4, stronger effect = lower value 0.987 | locus YEL037C, strain rad23, stronger effect = lower value 1 | locus YEL061C, strain CIN8 (second series), stronger effect = lower value 0.995 | locus YER002W, strain NOP16, stronger effect = lower value 0.991 | locus YER015W, strain faa2, stronger effect = lower value 1 | locus YER016W, strain bim1, stronger effect = lower value 1.01 | locus YER111C, strain swi4, stronger effect = lower value 0.999 | locus YER155C, strain BEM2 (second series), stronger effect = lower value 1.04 | locus YFR010W, strain ubp6, stronger effect = lower value 1 | locus YGL167C, strain pmr1, stronger effect = lower value 1.01 | locus YGL173C, strain kem1, stronger effect = lower value 1.01 | locus YGL227W, strain vid30, stronger effect = lower value 1.02 | locus YGL240W, strain doc1, stronger effect = lower value 1.06 | locus YGL253W, strain hxk2, stronger effect = lower value 1 | locus YHR013C, strain ard1, stronger effect = lower value 0.998 | locus YHR027C, strain rpn1, stronger effect = lower value 0.99 | locus YHR030C, strain SLT2, stronger effect = lower value 0.993 | locus YHR079C, strain IRE1, stronger effect = lower value 1.01 | locus YHR142W, strain chs7, stronger effect = lower value 0.935 | locus YJL092W, strain hpr5, stronger effect = lower value 0.975 | locus YJL095W, strain BCK1 (second series), stronger effect = lower value 0.994 | locus YJL095W, strain BCK1, stronger effect = lower value 1 | locus YJL115W, strain asf1, stronger effect = lower value 0.983 | locus YJL129C, strain trk1, stronger effect = lower value 0.974 | locus YJL154C, strain vps35, stronger effect = lower value 1 | locus YJL164C, strain tpk1, stronger effect = lower value 0.978 | locus YJL166W, strain qcr8, stronger effect = lower value 1.01 | locus YJL187C, strain SWE1, stronger effect = lower value 1 | locus YJR066W, strain TOR1, stronger effect = lower value 0.936 | locus YKL160W, strain elf1, stronger effect = lower value 0.971 | locus YKR026C, strain gcn3, stronger effect = lower value 0.993 | locus YKR091W, strain srl3, stronger effect = lower value 1 | locus YLL001W, strain dnm1, stronger effect = lower value 1 | locus YLL026W, stronger effect = lower value 1 | locus YLL041C, strain sdh2, stronger effect = lower value 0.994 | locus YLR027C, strain aat2, stronger effect = lower value 0.99 | locus YLR113W, strain HOG1, stronger effect = lower value 1.05 | locus YLR221C, strain rsa3, stronger effect = lower value 0.985 | locus YLR258W, strain gsy2, stronger effect = lower value 1.03 | locus YLR262C, strain YPT6 (second series), stronger effect = lower value 0.923 | locus YLR320W, strain mms22, stronger effect = lower value 1 | locus YLR342W, strain FKS1, stronger effect = lower value 1 | locus YLR357W, strain rsc2, stronger effect = lower value 1.02 | locus YLR370C, strain arc18, stronger effect = lower value 1 | locus YLR384C, strain iki3, stronger effect = lower value 0.995 | locus YML120C, strain ndi1, stronger effect = lower value 0.979 | locus YMR058W, strain fet3, stronger effect = lower value 0.98 | locus YMR125W, strain sto1, stronger effect = lower value 1.02 | locus YMR129W, stronger effect = lower value 0.992 | locus YMR205C, strain PFK2, stronger effect = lower value 1.09 | locus YMR231W, strain pep5, stronger effect = lower value 1.02 | locus YMR307W, strain GAS1, stronger effect = lower value 1.02 | locus YNL071W, strain lat1, stronger effect = lower value 0.992 | locus YNL175C, strain NOP13, stronger effect = lower value 0.976 | locus YNL183C, strain NPR1, stronger effect = lower value 0.925 | locus YNL197C, strain WHI3, stronger effect = lower value 0.977 | locus YNL209W, strain ssb2, stronger effect = lower value 1 | locus YNL224C, strain SQS1, stronger effect = lower value 0.995 | locus YNL248C, strain rpa49, stronger effect = lower value 0.936 | locus YNL322C, strain KRE1 (second series), stronger effect = lower value 1.01 | locus YNL322C, strain KRE1, stronger effect = lower value 0.996 | locus YNR049C, strain mso1, stronger effect = lower value 0.995 | locus YOR001W, strain rrp6, stronger effect = lower value 0.949 | locus YOR070C, strain gyp1, stronger effect = lower value 1 | locus YOR080W, strain dia2, stronger effect = lower value 1 | locus YOR083W, strain WHI5 (second series), stronger effect = lower value 0.948 | locus YOR083W, strain WHI5, stronger effect = lower value 0.944 | locus YOR106W, strain vam3, stronger effect = lower value 0.951 | locus YOR231W, strain MKK1, stronger effect = lower value 0.981 | locus YOR265W, strain rbl2, stronger effect = lower value 0.991 | locus YOR270C, strain vph1, stronger effect = lower value 0.946 | locus YOR290C, strain snf2, stronger effect = lower value 0.939 | locus YPL051W, strain arl3, stronger effect = lower value 0.98 | locus YPL078C, strain atp4, stronger effect = lower value 0.931 | locus YPL106C, strain sse1, stronger effect = lower value 1.02 | locus YPL240C, strain hsp82, stronger effect = lower value 0.975 | locus YPL241C, strain CIN2, stronger effect = lower value 0.998 | locus YPL256C, strain CLN2, stronger effect = lower value 1.03
